Rows were chosen to be rich in hits. Some 1.2% of all compounds tested hit in one or more screens of this group.
GSH bead fluor = GSH bead compound fluorescence profile | hit rate 0.25% among 190,000 | fluorescence (KMESF) at 10 µM | AID 1776 | GSH beads flow cytometry, compound fluorescence 488/530 nm; hits give high values; in the data active = fluorescence above about 89;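 also: glutathione beads carrying GST-tagged Bcl family fusion proteins plus one bare bead set; values are compound well signal with DMSO vehicle wells as background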
Avidin fluor = avidin bead compound fluorescence profile | fluorescence (KMESF) at 10 µM | hit rate 0.38% among 220,000 | AID 1775 | Avidin beads, compound fluorescence 488/530 nm, flow cytometry; hits give high values; in the data active = fluorescence above about 47
RGS16-Gao = RGS16-Galphao interaction regulator (human). O15492+P09471. bead-based flow cytometry RGS16-Galphao binding, fluorescence; actives lie on both sides. binding response (% of control), % at 10 µM. hit rate 0.38% among 220,000. AID 1441;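 also: Galphao activated by GDP with aluminum fluoride before binding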
RGS8-Gao = modulates binding of RGS8 to human Galphao; P09471; hit rate 0.34% among 220,000; multiplexed bead flow cytometry; actives lie on both sides; AID 1423; response (percent of control binding), % at 10 µM; in the data active = response below about 60% or above about 140%; inactive = in between;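 also: Galphao activated as the GDP aluminium fluoride complex binding bead-coupled RGS8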
Target sequence (P09471 whole entry, looked up): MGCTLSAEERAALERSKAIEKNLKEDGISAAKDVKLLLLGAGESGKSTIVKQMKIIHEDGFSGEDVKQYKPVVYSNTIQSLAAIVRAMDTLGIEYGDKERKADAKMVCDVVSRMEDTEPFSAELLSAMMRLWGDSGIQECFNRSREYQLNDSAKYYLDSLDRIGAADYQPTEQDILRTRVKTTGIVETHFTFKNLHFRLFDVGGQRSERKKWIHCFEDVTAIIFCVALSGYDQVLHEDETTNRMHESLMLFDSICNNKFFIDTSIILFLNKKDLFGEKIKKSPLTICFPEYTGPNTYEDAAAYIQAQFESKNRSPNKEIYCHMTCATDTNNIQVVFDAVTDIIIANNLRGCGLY
RGS7-Gao reg = human RGS7-Galphao interaction regulation; P09471; Multiplexed bead flow cytometry, RGS7-Galphao binding; actives lie on both sides; binding response (% of control), % at 10 µM; hit rate 0.35% among 220,000; in the data active = binding response below about 49% or above about 150%; inconclusive = no clear call, values can overlap the other calls; inactive = in between;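 also: fluorescent Galphao held in activated GDP-AlF4 state binding bead-coupled RGS7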
RGS4-Gao reg = modulates binding of RGS4 to human Galphao; P09471; Multiplexed bead flow cytometry; actives lie on both sides; binding response (% of control), % at 10 µM; hit rate 0.33% among 220,000; in the data active = binding response below about 49% or above about 150%; inactive = in between;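 also: fluorescent Galphao activated with aluminum fluoride binding bead-coupled RGS4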
RGS4-Gao HTS = RGS4-Galphao interaction regulator (human) | shares compounds with RGS16-Gao | multiplexed bead flow cytometry, RGS–Galpha-o binding | RGS4–Galpha-o binding response, % at 10 µM | hit rate 99% among 1,600 | AID 1504;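 also: fluorescently labeled Galpha-o bound to GDP with aluminium fluoride binding biotinylated RGS beads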
Target sequence (P09471 whole entry, looked up): as above
Target sequence (P49798 whole entry, looked up): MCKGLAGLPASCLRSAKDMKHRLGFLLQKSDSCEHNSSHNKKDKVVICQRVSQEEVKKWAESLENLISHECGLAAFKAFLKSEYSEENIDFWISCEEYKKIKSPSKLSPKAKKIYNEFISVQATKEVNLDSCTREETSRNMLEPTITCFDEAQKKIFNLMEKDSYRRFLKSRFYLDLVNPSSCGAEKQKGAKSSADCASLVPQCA
Avidin counter = interferes with biotinylated probe binding to avidin beads; shares compounds with RGS16-Gao; streptavidin beads, fluorescein-biotin binding, flow cytometry; inhibition, % at 10 µM; 1,700 tested, under 10 active;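 active = inhibition above 50%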;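 also: median green fluorescence of gated singlet beads compared with DMSO control wells; 0% = DMSO wells and 100% = complete loss of bead fluorescence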
RGS8-Gao single = RGS8-Galphao interaction regulation, single point confirmation; hit rate 3% among 1,700; AID 1836; bead-based flow cytometry RGS8-Galphao binding, fluorescence; actives lie on both sides; shares compounds with RGS16-Gao; binding response (% of control), % at 10 µM; in the data active = binding response below about 72% or above about 130%; inactive = in between;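 also: Galphao activated as GDP AlF4 complex before binding bead RGS8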
RGS7-Gao confirm = RGS7-Galphao interaction regulation, single point confirmation; hit rate 7.8% among 1,700; shares compounds with RGS16-Gao; response (percent of control binding), % at 10 µM; AID 1837; bead-based flow cytometry RGS7-Galphao binding; actives lie on both sides; in the data active = response below about 75% or above about 130%; inactive = in between;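 also: fluorescent Galphao activated with GDP and aluminum fluoride binding bead-coupled RGS7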
RGS16-Gao single = RGS16-Galphao interaction regulation, single point confirmation | response (% of control binding), % at 10 µM | hit rate 4% among 1,700 | shares compounds with RGS16-Gao | AID 1838 | bead-based flow cytometry, RGS16-Galphao binding; actives lie on both sides; in the data active = response below about 74% or above about 130%; inactive = in between;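 also: Galphao activated as the GDP aluminium fluoride complex binding bead-coupled RGS16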
RGS4-Gao single = RGS4-Galphao interaction regulation, single point confirmation; shares compounds with RGS16-Gao; RGS4-Galphao binding, multiplexed bead flow cytometry; actives lie on both sides; binding response (% of control), % at 10 µM; hit rate 4% among 1,700; AID 1840; in the data active = binding response below about 74% or above about 130%; inactive = in between
RGS19-Gao conf = confirmation of regulators of human RGS19-Galphao interaction; hit rate 5% among 1,700; response (percent of control binding), % at 10 µM; shares compounds with RGS16-Gao; bead-based flow cytometry RGS19-Galphao binding; actives lie on both sides; in the data active = response below about 50% or above about 160%; inactive = in between;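 also: 100% = no compound control and 0% = blank background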
Active calls of the source: *; i = inactive; ? = inconclusive; . = not tested or not shown; [ ] = remark or other dose. Unless noted, no rule for the calls is given here.

SMILES | GSH bead fluor | Avidin fluor | RGS16-Gao | RGS8-Gao | RGS7-Gao reg | RGS4-Gao reg | RGS4-Gao HTS | Avidin counter | RGS8-Gao single | RGS7-Gao confirm | RGS16-Gao single | RGS4-Gao single | RGS19-Gao conf
O=C(NNC(=O)C1CCCO1)c1ccccc1Cl (stereo not drawn) | 17 | . | . | . | . | . | . | 2 | 100 | 100 | 101 | 100 | 99
S=C(Nc1ccccc1Cl)N1CCN(Cc2ccccc2)CC1 | 12 | 6 | 113 | 107 | 110 | 109 | . | . | . | . | . | . | .
O=C(Nc1cccc([N+](=O)[O-])c1)Nc1cccs1 | 67 | 8 | 99 | 99 | 98 | 101 | . | . | . | . | . | . | .
O=C(c1cc(-c2cccnc2)nc2ccccc12)N1CCCc2ccccc21 | 10 | 3 | 13* | 87 | 94 | 96 | 96* | 1 | 103 | 104 | 104 | 105 | 109
CCCC(=O)NC(NC1CCS(=O)(=O)C1)C(Cl)(Cl)Cl (stereo not drawn) | 14 | 1 | 15* | 34* | 11* | 22* | . | 0 | 100 | 101 | 105 | 102 | 96
COc1ccc(N2CCN(C(=O)Cn3c(=O)[nH]c4ccccc4c3=O)CC2)cc1 | 58 | 25 | 102 | 99 | 99 | 100 | . | . | . | . | . | . | .
Cc1ccc(C)n1-c1ccc(C(=O)O)cc1 | 12 | 11 | 73 | 61 | 39* | 66 | 66* | 0 | 96 | 92 | 98 | 98 | 102
O=c1cc2oc3cc(O)c(O)cc3c(-c3ccccc3O)c-2cc1O | . | 2 | 86 | 87 | ? | 90 | . | . | . | . | . | . | .
O=[N+]([O-])c1ccc(Nc2nc(NC3CCCCC3)nc(N3CCCC3)n2)cc1 | 13 | 27 | 157 | 104 | 160*[activator] | 170*[activator] | . | 0 | 92 | 98 | 89 | 95 | 85
CCOc1ccc(C2NC(=O)NC(C)=C2C(=O)OC)cc1C (stereo not drawn) | 29 | . | . | . | . | . | . | 2 | 102 | 100 | 101 | 104 | 95
CC(C)CC(=O)NC(C)C(c1cccs1)N1CCOCC1 (stereo not drawn) | . | 7 | 99 | 101 | ? | 96 | . | . | . | . | . | . | .
Cc1ccc(S(=O)(=O)N2CCN(c3ccccn3)CC2)cc1 | . | 5 | 97 | 96 | ? | 98 | . | . | . | . | . | . | .
C/C(=N\NC(=O)c1nn(C)c(C)c1Br)c1cccc(NC(=O)c2ccc(F)cc2)c1 | 6 | 5 | 253*[activator] | 140 | 112 | 114 | 114* | 1 | 101 | 104 | 101 | 102 | 93
NC(=O)c1ccsc1NC(=O)CSc1nnc(Nc2ccccc2)s1 | 15 | 7 | 99 | 100 | 95 | 99 | . | . | . | . | . | . | .
Cc1nn(-c2ccccc2)c(C)c1/C=N/NC(=O)CSc1nnc(SCc2ccc(Cl)cc2)s1 | 11 | 68* | 104 | 101 | 157*[activator] | 108 | 108* | 0 | 97 | 92 | 85 | 93 | 58
O=C(COc1ccccc1C(=O)N/N=C\c1ccc(O)c(O)c1)N/N=C/c1ccc(O)c(O)c1 | 4 | 4 | 16* | 37* | 14* | 17* | . | -4 | 61* | 21* | 60* | 54* | 53
COc1ccc(-c2nc(C)sc2C)cc1 | 7 | 3 | 266 | 142*[activator] | 118 | 115 | 115* | -1 | 98 | 102 | 102 | 101 | 96
NCCc1c(-c2ccccc2)n(-c2ccccc2)c2ccccc12 | 13 | 9 | 105 | 107 | ? | 108 | . | . | . | . | . | . | .
COCCCNC(CC(=O)Nc1ccc(OC)cc1OC)C(=O)O (stereo not drawn) | 55 | . | . | . | . | . | . | 1 | 104 | 107 | 106 | 103 | 96
Cc1c(Cl)c(C(F)(F)F)nn1CC(=O)NCc1ccccc1 | 15 | 6 | 102 | 102 | 99 | 98 | . | . | . | . | . | . | .
O=C(CSc1nc2ccccc2c(=O)n1-c1ccccc1)NCc1ccc2c(c1)OCO2 | 12 | 22 | 99 | 97 | 103 | 102 | . | . | . | . | . | . | .
O=C(CCn1nnc2ccccc21)N1CCN(c2ccccc2)CC1 | 43 | . | . | . | . | . | . | 0 | 102 | 106 | 102 | 102 | 102
O=C(O)COc1ccccc1/C=N/NC(=O)Cc1csc(Nc2cccc(C(F)(F)F)c2)n1 | 12 | 4 | 32 | 40* | ? | 39* | . | -1 | 104 | 103 | 105 | 101 | 108
COc1ccc(NC(=O)Cn2c(=O)n(-c3ccccc3)c(=O)c3oc4ccccc4c32)c(OC)c1 | 4 | 15 | 232*[activator] | 126 | 109 | 106 | 106* | 1 | 94 | 87 | 90 | 89 | 96
CN(C)/C=N/c1c(C#N)cnn1-c1ccc(C(F)(F)F)cn1 | 23 | 9 | -122* | 70 | 70 | 61 | 61* | 4 | 105 | 83 | 102 | 90 | 64
SMILES | GSH bead fluor | Avidin fluor | RGS16-Gao | RGS8-Gao | RGS7-Gao reg | RGS4-Gao reg | RGS4-Gao HTS | Avidin counter | RGS8-Gao single | RGS7-Gao confirm | RGS16-Gao single | RGS4-Gao single | RGS19-Gao conf
COCCNC(=O)CN(C(=O)Cn1nnc2ccccc21)c1cc(C)cc(C)c1 | 9 | 60* | 103 | 100 | 167*[activator] | 110 | 110* | 0 | 94 | 92 | 94 | 93 | 100
Cc1cc(C)cc(Nc2cnn(C34CC5CC(CC(CC(=O)O)(C5)C3)C4)c(=O)c2Cl)c1 | 33 | . | . | . | . | 91 | . | 2 | 103 | 105 | 102 | 102 | 100
COc1ccc(NC(=O)/C(Cl)=C(/Cl)S(=O)Cc2ccc(Cl)cc2)cn1 (stereo not drawn) | 11 | 9 | 92 | 85 | 100 | 98 | . | . | . | . | . | . | .
Cc1ccccc1-c1ccc(=O)n(CC(=O)Nc2ccc(N3CCOCC3)cc2)n1 | 47 | . | . | . | . | . | . | 0 | 96 | 99 | 98 | 98 | 102
O=C(NC1(C(F)(F)F)NC(=O)N(Cc2cccnc2)C1=O)c1ccccc1 (stereo not drawn) | 28 | 2 | 39 | 52* | 42* | 46* | . | 0 | 99 | 104 | 103 | 102 | 97
Cc1cccc2sc(NC(=O)[C@@H]3CCCN3C(=O)c3cccs3)nc12 | 16 | 7 | 211*[activator] | 131 | 111 | 101 | 101* | -3 | 100 | 96 | 100 | 97 | 101
O=C(NCc1ccccn1)C1CCN(Cc2cnn(-c3ccccc3)c2-n2cccc2)CC1 | 27 | . | . | . | . | 136 | . | 0 | 96 | 96 | 96 | 96 | 95
COC(=O)c1ccccc1NS(=O)(=O)c1ccc(NC(C)=O)cc1 | 14 | 19 | 137 | 134 | 151*[activator] | 128 | 128* | 2 | 100 | 104 | 101 | 102 | 92

Compound activity: PubChem, NMMLSC
